# PubChem BioAssay (NCI)
# Compounds without any hit were thinned out: in the full panel of roughly 79,000, 15% have a hit. Values without a mark were called inactive. Calls of active or inactive are those of the source. No stated cut-off is given here; in the data, active means growth inhibition above about 70%; inactive means the rest.
# Key:
# [1] = NCI Yeast Anticancer Drug Screen. Data for the rad52 strain (AID 147);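 further: 0% = growth of vehicle-treated control cultures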; conditions: S. cerevisiae rad52 mutant growth inhibition, hits give high values
# How it was run: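 Read-out: growth inhibition versus vehicle-treated controls. Cells were a DNA repair-deficient yeast strain treated with compounds.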
# [2] = NCI Yeast Anticancer Drug Screen. Data for the wt1 strain (AID 149);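 further: 0% = growth of vehicle-treated wt1 cultures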; conditions: S. cerevisiae wt1 strain (SPY 50644) growth inhibition, hits give high values
# How it was run: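 Compounds are added to wt1 yeast cultures. Growth is then measured. Inhibition is expressed relative to vehicle-treated controls.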
# [3] = NCI Yeast Anticancer Drug Screen. Data for the rad50EPP+ strain (AID 151);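 further: 0% = growth of vehicle-treated control cultures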; conditions: S. cerevisiae rad50 mutant strain, hits give high values
# How it was run: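 Growth inhibition read against vehicle controls in rad50EPP+ yeast, a strain altered in DNA damage repair, after compound exposure.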
# [4] = NCI Yeast Anticancer Drug Screen. Data for the mgt1 strain (AID 153); conditions: S. cerevisiae mgt1 mutant growth inhibition, hits give high values
# How it was run: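 mgt1 yeast grown with test compound; read-out is growth inhibition versus vehicle-treated cultures.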
# [5] = NCI Yeast Anticancer Drug Screen. Data for the rad50 strain (AID 155);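 further: 0% = growth of vehicle-only cultures of the same strain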; conditions: S. cerevisiae rad50 strain growth inhibition, hits give high values
# How it was run: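 Inhibition values express reduced yeast growth in compound-treated cultures relative to vehicle-treated controls.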
# [6] = NCI Yeast Anticancer Drug Screen. Data for the mec2-1 strain (AID 157); conditions: S. cerevisiae mec2-1 strain, hits give high values
# How it was run: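 Yeast mec2-1 mutant treated with compound. Readout: growth inhibition vs vehicle controls.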
# [7] = NCI Yeast Anticancer Drug Screen. Data for the rad14 strain (AID 159);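 further: 0% = growth of vehicle-treated control cultures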; conditions: S. cerevisiae rad14 strain growth inhibition, hits give high values
# How it was run: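 A mutant yeast strain defective in DNA damage repair is treated with compound; inhibition of its growth is scored against untreated, vehicle-exposed cultures.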
# [8] = NCI Yeast Anticancer Drug Screen. Data for the sgs1 mgt1 strain (AID 161);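 further: 0% = growth of cultures given vehicle only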; conditions: S. cerevisiae sgs1 mgt1 strain, hits give high values
# How it was run: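 Mutant yeast exposed to compound; growth scored against vehicle-only wells.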
# [9] = NCI Yeast Anticancer Drug Screen. Data for the CLN2oe strain (AID 163);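 further: 0% = growth of vehicle-only control cultures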; conditions: S. cerevisiae CLN2oe strain, hits give high values
# How it was run: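 Read-out: yeast growth inhibition, expressed relative to vehicle-only controls. The strain bears an engineered cell-cycle alteration.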
# [10] = NCI Yeast Anticancer Drug Screen. Data for the cln2 rad14 strain (AID 165);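 further: 0% = growth equal to vehicle treated cultures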; conditions: S. cerevisiae cln2 rad14 strain, hits give high values
# How it was run: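 cln2 rad14 yeast strain; compound exposure; growth inhibition read vs vehicle controls.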
# [11] = NCI Yeast Anticancer Drug Screen. Data for the bub3 strain (AID 167); conditions: S. cerevisiae bub3 mutant strain, hits give high values
# How it was run: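 Steps: expose the mutant yeast strain to compound; grow alongside vehicle-treated cultures; measure growth; express inhibition against the vehicle cultures.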
# [12] = NCI Yeast Anticancer Drug Screen. Data for the wt2 strain (AID 169);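 further: 0% = growth of vehicle-treated yeast cultures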; conditions: S. cerevisiae wt2 strain growth inhibition, hits give high values
# How it was run: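 Read-out: growth inhibition versus vehicle-treated control cultures after compound exposure of the yeast strain.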
# [13] = NCI Yeast Anticancer Drug Screen. Data for the mlh1 strain (AID 171);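 further: 0% = growth of vehicle-treated control cultures of the same strain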; conditions: S. cerevisiae mlh1 strain growth inhibition, hits give high values
# How it was run: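 Read-out: growth inhibition versus vehicle controls. Strain: engineered yeast with a defined DNA repair or cell cycle defect, compound-treated.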
# [14] = NCI Yeast Anticancer Drug Screen. Data for the mlh1 rad18 strain (AID 175); conditions: S. cerevisiae mlh1 rad18 strain growth inhibition, hits give high values
# How it was run: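 Yeast w/ defined DNA-repair lesions; compound exposure; growth vs vehicle controls → % inhibition.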
# [15] = NCI Yeast Anticancer Drug Screen. Data for the rad18 strain (AID 177); conditions: S. cerevisiae rad18 mutant growth inhibition, hits give high values
# How it was run: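 Readout: growth inhibition vs vehicle controls. Cells: genetically altered yeast strain, DNA repair defect.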
# [16] = at 5.0 µM (retest, dose inferred, filed as 0.5)
# [17] = at 50.0 µM (retest, dose inferred, filed as 5.0)
smiles,measurement,setting,value
Cc1ccc(S(=O)(=O)NCCSS(=O)(=O)c2ccc(C)cc2)cc1,growth inhibition,[1]; at 1.2 µM,18%
same,growth inhibition,[1]; at 3.7 µM,31%
same,growth inhibition,[1]; at 11.0 µM,38%
same,growth inhibition,[1]; at 33.0 µM,98% (active)
same,growth inhibition,[1]; at 100.0 µM,95% (active)
same,growth inhibition,[2]; at 1.2 µM,6%
same,growth inhibition,[2]; at 3.7 µM,8%
same,growth inhibition,[2]; at 11.0 µM,28%
same,growth inhibition,[2]; at 33.0 µM,99% (active)
same,growth inhibition,[2]; at 100.0 µM,95% (active)
same,growth inhibition,[3]; at 1.2 µM,-14%
same,growth inhibition,[3]; at 3.7 µM,6%
same,growth inhibition,[3]; at 11.0 µM,64%
same,growth inhibition,[3]; at 33.0 µM,91% (active)
same,growth inhibition,[3]; at 100.0 µM,96% (active)
same,growth inhibition,[4]; at 1.2 µM,-13%
same,growth inhibition,[4]; at 3.7 µM,-8%
same,growth inhibition,[4]; at 11.0 µM,3%
same,growth inhibition,[4]; at 33.0 µM,98% (active)
same,growth inhibition,[4]; at 100.0 µM,94% (active)
same,growth inhibition,[5]; at 1.2 µM,9%
same,growth inhibition,[5]; at 3.7 µM,6%
same,growth inhibition,[5]; [16],36%
same,growth inhibition,[5]; at 11.0 µM,17%
same,growth inhibition,[5]; at 33.0 µM,98% (active)
same,growth inhibition,[5]; [17],95% (active)
same,growth inhibition,[5]; at 50.0 µM,88.7% (active)
same,growth inhibition,[5]; at 100.0 µM,93% (active)
same,growth inhibition,[6]; at 1.2 µM,-2%
same,growth inhibition,[6]; at 3.7 µM,-13%
same,growth inhibition,[6]; [16],-24%
same,growth inhibition,[6]; at 11.0 µM,7%
same,growth inhibition,[6]; at 33.0 µM,98% (active)
same,growth inhibition,[6]; [17],96% (active)
same,growth inhibition,[6]; at 50.0 µM,93% (active)
same,growth inhibition,[6]; at 100.0 µM,96% (active)
same,growth inhibition,[7]; at 1.2 µM,-10%
same,growth inhibition,[7]; at 3.7 µM,-15%
same,growth inhibition,[7]; at 11.0 µM,-6%
same,growth inhibition,[7]; at 33.0 µM,98% (active)
same,growth inhibition,[7]; at 100.0 µM,92% (active)
same,growth inhibition,[8]; [16],7%
same,growth inhibition,[8]; [17],95% (active)
same,growth inhibition,[8]; at 50.0 µM,91% (active)
same,growth inhibition,[9]; at 1.2 µM,-29%
same,growth inhibition,[9]; at 3.7 µM,-16%
same,growth inhibition,[9]; at 11.0 µM,-6%
same,growth inhibition,[9]; at 33.0 µM,96% (active)
same,growth inhibition,[9]; at 100.0 µM,93% (active)
same,growth inhibition,[10]; [16],20%
same,growth inhibition,[10]; [17],96% (active)
same,growth inhibition,[10]; at 50.0 µM,87.2% (active)
same,growth inhibition,[11]; at 1.2 µM,-14%
same,growth inhibition,[11]; at 3.7 µM,-29%
same,growth inhibition,[11]; [16],30%
same,growth inhibition,[11]; at 11.0 µM,-4%
same,growth inhibition,[11]; at 33.0 µM,98% (active)
same,growth inhibition,[11]; [17],97% (active)
same,growth inhibition,[11]; at 50.0 µM,88.8% (active)
same,growth inhibition,[11]; at 100.0 µM,94% (active)
same,growth inhibition,[12]; at 1.2 µM,-14%
same,growth inhibition,[12]; at 3.7 µM,-17%
same,growth inhibition,[12]; at 11.0 µM,-1%
same,growth inhibition,[12]; at 33.0 µM,97% (active)
same,growth inhibition,[12]; at 100.0 µM,94% (active)
same,growth inhibition,[13]; at 1.2 µM,-27%
same,growth inhibition,[13]; at 3.7 µM,-34%
same,growth inhibition,[13]; at 11.0 µM,-14%
same,growth inhibition,[13]; at 33.0 µM,98% (active)
same,growth inhibition,[13]; at 100.0 µM,94% (active)
same,growth inhibition,[14]; [16],10%
same,growth inhibition,[14]; [17],95% (active)
same,growth inhibition,[14]; at 50.0 µM,88.7% (active)
same,growth inhibition,[15]; at 1.2 µM,-2%
same,growth inhibition,[15]; at 3.7 µM,6%
same,growth inhibition,[15]; at 11.0 µM,12%
same,growth inhibition,[15]; at 33.0 µM,99% (active)
same,growth inhibition,[15]; at 100.0 µM,94% (active)
CCc1ccc(NS(=O)(=O)c2ccccc2)c([N+](=O)[O-])c1,growth inhibition,[1]; at 1.2 µM,2%
same,growth inhibition,[1]; at 3.7 µM,2%
same,growth inhibition,[1]; at 11.0 µM,11%
same,growth inhibition,[1]; at 33.0 µM,30%
same,growth inhibition,[1]; at 100.0 µM,76% (active)
same,growth inhibition,[2]; at 1.2 µM,1%
same,growth inhibition,[2]; at 3.7 µM,6%
same,growth inhibition,[2]; at 11.0 µM,2%
same,growth inhibition,[2]; at 33.0 µM,5%
same,growth inhibition,[2]; at 100.0 µM,46%
same,growth inhibition,[3]; at 1.2 µM,10%
same,growth inhibition,[3]; at 3.7 µM,18%
same,growth inhibition,[3]; at 11.0 µM,36%
same,growth inhibition,[3]; at 33.0 µM,53%
same,growth inhibition,[3]; at 100.0 µM,75% (active)
same,growth inhibition,[4]; at 1.2 µM,0%
same,growth inhibition,[4]; at 3.7 µM,0%
same,growth inhibition,[4]; at 11.0 µM,3%
same,growth inhibition,[4]; at 33.0 µM,22%
same,growth inhibition,[4]; at 100.0 µM,74% (active)
same,growth inhibition,[5]; at 1.2 µM,3%
same,growth inhibition,[5]; at 3.7 µM,5%
same,growth inhibition,[5]; [16],2%
same,growth inhibition,[5]; at 11.0 µM,5%
same,growth inhibition,[5]; at 33.0 µM,22%
same,growth inhibition,[5]; [17],39%
same,growth inhibition,[5]; at 50.0 µM,37.2%
same,growth inhibition,[5]; at 100.0 µM,72% (active)
same,growth inhibition,[6]; at 1.2 µM,1%
same,growth inhibition,[6]; at 3.7 µM,8%
same,growth inhibition,[6]; [16],6%
same,growth inhibition,[6]; at 11.0 µM,14%
same,growth inhibition,[6]; at 33.0 µM,27%
same,growth inhibition,[6]; [17],39%
same,growth inhibition,[6]; at 50.0 µM,55%
same,growth inhibition,[6]; at 100.0 µM,81% (active)
same,growth inhibition,[7]; at 1.2 µM,2%
same,growth inhibition,[7]; at 3.7 µM,5%
same,growth inhibition,[7]; at 11.0 µM,6%
same,growth inhibition,[7]; at 33.0 µM,11%
same,growth inhibition,[7]; at 100.0 µM,82% (active)
same,growth inhibition,[8]; [16],8%
same,growth inhibition,[8]; [17],54%
same,growth inhibition,[8]; at 50.0 µM,70.7% (active)
same,growth inhibition,[9]; at 1.2 µM,-2%
same,growth inhibition,[9]; at 3.7 µM,-2%
same,growth inhibition,[9]; at 11.0 µM,3%
same,growth inhibition,[9]; at 33.0 µM,17%
same,growth inhibition,[9]; at 100.0 µM,73% (active)
same,growth inhibition,[10]; [16],0%
same,growth inhibition,[10]; [17],20%
same,growth inhibition,[10]; at 50.0 µM,47.5%
same,growth inhibition,[11]; at 1.2 µM,-3%
same,growth inhibition,[11]; at 3.7 µM,4%
same,growth inhibition,[11]; [16],-3%
same,growth inhibition,[11]; at 11.0 µM,7%
same,growth inhibition,[11]; at 33.0 µM,28%
same,growth inhibition,[11]; [17],36%
same,growth inhibition,[11]; at 50.0 µM,53.6%
same,growth inhibition,[11]; at 100.0 µM,67%
same,growth inhibition,[12]; at 1.2 µM,-1%
same,growth inhibition,[12]; at 3.7 µM,3%
same,growth inhibition,[12]; at 11.0 µM,3%
same,growth inhibition,[12]; at 33.0 µM,27%
same,growth inhibition,[12]; at 100.0 µM,78% (active)
same,growth inhibition,[13]; at 1.2 µM,0%
same,growth inhibition,[13]; at 3.7 µM,3%
same,growth inhibition,[13]; at 11.0 µM,7%
same,growth inhibition,[13]; at 33.0 µM,31%
same,growth inhibition,[13]; at 100.0 µM,71% (active)
same,growth inhibition,[14]; [16],1%
same,growth inhibition,[14]; [17],61%
same,growth inhibition,[14]; at 50.0 µM,78% (active)
same,growth inhibition,[15]; at 1.2 µM,2%
same,growth inhibition,[15]; at 3.7 µM,6%
same,growth inhibition,[15]; at 11.0 µM,15%
same,growth inhibition,[15]; at 33.0 µM,43%
same,growth inhibition,[15]; at 100.0 µM,87% (active)
